The record followed here is PubChem BioAssay AID1508600 (Functional Genomics Laboratory (NCATS/FGL), 2020).

Out of some 53,000 sequences screened, about 3,700 (7%) were called active.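 Rule for the calls: active = gene knockdowns whose robust z-score for IL-1 alpha signal is at least 2 or at most -2, so actives lie on both sides; inactive = the rest.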 This excerpt belongs to a sample that is enriched for actives.

The assay is described as follows: Components of the Cytosolic LPS Sensing Pathway: Gene Identification via Genome-wide siRNA Screen.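 Note: robust z of the log signal after scaling to non-targeting control siRNA wells of the plate.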 The following applies: RAW264.7 macrophages, IL-1a HTRF, actives lie on both sides, screened at 100 nM (by protocol), cells primed 5 h with Pam3CSK4 first. Put shortly: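 Knockdown: 100 nM siRNA, 48h, RAW264.7. Stimulation: Pam3CSK4 5 h, then LipidA via TransIT-TKO 24 h. Output: supernatant IL-1a HTRF, negative-control-normalized, log robust z-score; viability by CellTiter-Glo.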
GGAGUUGUGGAAUUCUCUATT against Extl2: the z-score is -1.3 (inactive).

GGAACUAAAUCUUCCAUCCTT against Chit1: the z-score was -1.02 (inactive).

As to GGUCCUAGGCCUACUCAUCTT against Cd46, the z-score is -0.318 (inactive).

For the sequence GCCUAACCAACAAUUCUACTT against Oas1b, the z-score is 1.61 (inactive).

Turning to GGACAUUGACACUUCCCUGTT against P2rx5, the z-score was -1.85 (inactive).

Regarding GGUGACCUUACCUAAUGUATT against Mettl18, the z-score was 0.578 (inactive).

Regarding GGUCGUGAUAAACAUAUCATT against Cep85, the z-score was -1.1 (inactive).

For GGGACAGUGGACCAUUAUGTT against Rnf8, the z-score is -2.41 (active).

On to GGUUUUGAGCAAAAUUCUATT against Nrd1, for which the z-score is 0.985 (inactive).

With GGUGAAUUUCCUUCUACAUTT against Tas1r1, the z-score is -1.56 (inactive).

GGUGUUCCUGGUGAAGCAATT against Camk1g: the z-score is 0.875 (inactive).

With GGCGAGCUGGACAGAUUUGTT against Nudt6, the z-score is 3.33 (active).

On to GCUCUUGCUACUUUUUUCUTT against Olfr823, for which the z-score is -0.108 (inactive).

For GCAUCUCUUACUAAGAUUATT against Anxa4, the z-score was -0.433 (inactive).

Regarding GGCACAUUGCUGAAGCCCATT against Aldoa, the z-score was -2.42 (active).

Turning to CGCCAGAGUGCAUAGUCUUTT against Mindy2, the z-score was 1.94 (inactive).

On to GGUUCUAUCUACCUACAGGTT against Igfn1, for which the z-score is 1.78 (inactive).

Regarding GGAAGAAUUCUUGAAGAUGTT against Cetn4, the z-score was 1.13 (inactive).

With GGAGCUUAGCCUCUGUAUGTT against Gatd3a, the z-score was -0.86 (inactive).

Turning to GGUCUAGCUCAAAAUCCCATT against Srek1, the z-score was -1.3 (inactive).

GGAGCAAGAGUCUAAAUGATT against Rubcn: the z-score is -2.23 (active).

GCGAAAGCAGCUGUCGGAATT against Nkx3-1: the z-score is 0.324 (inactive).

Regarding “GGAGAAAGAGCAGAGUCUGTT against Cep250”, the z-score is -2.04 (active).

GGCUUUAAUCCUAACCCUATT against Zfp3: the z-score was -0.658 (inactive).

Turning to GGCACACAGUUUUGUACAUTT against Nfat5, the z-score is 2.25 (active).

For the sequence GGCAUUGACAUCAUGUACUTT against Agxt, the z-score is 1.1 (inactive).

In the case of GCUGAGUCCAUUGAAGAAGTT against Pebp4, the z-score is 0.255 (inactive).

Take GGGCAUUAGGGUGGUAGCATT against Gapdhs: the z-score was -0.826 (inactive).

GGGCUCCACAUGUUUGCAUTT against Ehmt1: the z-score was 0.392 (inactive).

Turning to GGCACUCCUGAUGUUCUCUTT against Cyb561d2, the z-score is -2.96 (active).

On to GCUCUGAUGUCAACCUUCCTT against Fam174c, for which the z-score is -2.23 (active).

Consider GCUGGUUAUUCUCUUAUAGTT against Cavin2, for which the z-score was 1.97 (inactive).

Consider GGCACAGAGAACAAUACUUTT against Npy5r, for which the z-score is -0.128 (inactive).

In the case of GGAUGAAGAUGAAAAAGAUTT against Hoxc9, the z-score is -0.247 (inactive).

Regarding CACUGAACAGAUCAGAGCATT against Fam189b, the z-score is -2.44 (active).

CCUAGAGCUUUUCAGAAUATT against Rsl1d1: the z-score is 0.4 (inactive).

On to GGCUACCUUCUACCUAAGGTT against Cyp2g1, for which the z-score was 1.42 (inactive).

Take CGUGGAAAUGUCUUAAAUCTT against Folh1: the z-score was 0.412 (inactive).

Consider GGAACUUCUACAGUCCUCCTT against Parp16, for which the z-score was 0.193 (inactive).

As for GCUUAGAAUCUCUGGACAATT against Rnf168, the z-score was 3.21 (active).

As for GGAACUAUCCAGUAGGUAGTT against Mill2, the z-score was 0.846 (inactive).

As to GGUGGUAAAUAAUUAAGGATT against Clec14a, the z-score is 0.623 (inactive).

For the sequence CAUUGGUAUUGCCAAGGCATT against Olfr1330, the z-score was 0.373 (inactive).

Turning to GGCAUCAAAAAGCAGACAATT against Erich2, the z-score was -1.98 (inactive).

On to GGUGUGCUCUGUAAAUCAUTT against Trappc2, for which the z-score was 0.656 (inactive).

In the case of GGCCAAUAAAGACUGGUUUTT against Rps15, the z-score is 1.69 (inactive).

Take GGAUUACAAGACCAUAGAUTT against Clec2g: the z-score is -0.75 (inactive).

CCAACUGCACUGUCAAACUTT against Tbcc: the z-score is -0.224 (inactive).

For GCACAACAUACCCUGUGGUTT against Syn1, the z-score was -2.72 (active).

For GCUAGGAUUUCAGCAUAUATT against Adra1a, the z-score is 0.29 (inactive).

With GCCAUGGCAUAAAAACUGGTT against P2rx6, the z-score was -0.329 (inactive).

Take CCCGAAGAGCAAAAAAGAUTT against 1110004F10Rik: the z-score is -1.5 (inactive).

Regarding GGGAUAUGUGAAGCCUCAGTT against Mospd3, the z-score is -1.21 (inactive).

GCCACAUCGUAGACAAGUATT against Zfp41: the z-score is -2.71 (active).

As for CGUUCUUGAGAGUCGAUCATT against Smoc2, the z-score is -0.19 (inactive).

Turning to CCUGGAGAUCCCUCACUUUTT against Olfr1351, the z-score was 1.39 (inactive).

On to GGAGCAUUGCUCUUCUUCATT against Get4, for which the z-score is -0.073 (inactive).

As to GGCUCAGUGAGUUUCAGAATT against Snx25, the z-score was 3.66 (active).

For GGUGCUAUUCAUCUGCACGTT against Lonp1, the z-score is -1.09 (inactive).

Consider GGAGACCUGGCAAAUGUAATT against Dctn5, for which the z-score is 0.884 (inactive).

GGACCUGAGAGACUCUUUGTT against Ip6k2: the z-score was -3 (active).

On to GGGUAAAGGAGAUUGUGAUTT against Ppfibp2, for which the z-score is -0.103 (inactive).

For CCUUUACGUUUCUGUGUCUTT against Slc37a4, the z-score is -1.19 (inactive).

As for GGACAAUUGAAAACUGCCUTT against Gpd1, the z-score was 2.95 (active).

Consider GGGUUAUGGUAGAUUAUCUTT against Tor4a, for which the z-score was -0.376 (inactive).

As to CCCAGGUGAGGAUUGAUAATT against Rit2, the z-score was 0.667 (inactive).

Turning to GGGAGAUUAAUCAAGAACUTT against Ccnc, the z-score was 0.809 (inactive).

Turning to CUCAGAUAUUCUUUUCCCATT against Olfr142, the z-score was -1.25 (inactive).

Take GGAAACCAAAGAUAAACUCTT against Ccdc186: the z-score was 0.726 (inactive).

As to GGGUGUAGUCCUGAAAGUATT against Arpc5l, the z-score was 2.45 (active).

CGUUAAUUGCCCUCAAAGATT against Spon1: the z-score was 1.03 (inactive).

Take GCUAUGGUAGCUGAUAACATT against Rell1: the z-score was 1.21 (inactive).

In the case of GGAAGAAUUUAAGAAGUUCTT against Pdia3, the z-score is 1.24 (inactive).

Turning to CCGUUUUGUCUGAAUUCCCTT against 4930515G01Rik, the z-score was -2.14 (active).

As for GGAUACAAUGCAACUGUCCTT against Kif4, the z-score was -1.08 (inactive).

Consider “GGAAAUCAGCUGAAUUACUTT against Dicer1”, for which the z-score is 1.07 (inactive).

Take CCUGUUGUAUUGUUUAGCGTT against Ago2: the z-score was -0.402 (inactive).

Regarding GCCUUACUGACUCGUGUCCTT against Ccp110, the z-score was -2.33 (active).

Consider UGCUCUUGGGUUCUUAAAUTT against Olfr1466, for which the z-score was -0.559 (inactive).

Regarding CGAGAUGAAAUAUACAGAUTT against Trat1, the z-score is 1.12 (inactive).

In the case of GGUUCCAUGAGAAAAGGUUTT against F2r, the z-score was -1.45 (inactive).

For CCCUUAUUGAUUCUUCAAGTT against Ngp, the z-score is 0.342 (inactive).

Regarding CGAGAGGUUUGUCCAUAGATT against Tac4, the z-score was -0.86 (inactive).

Consider GCAUUUAUAUGAGAUGCAGTT against Fam210a, for which the z-score is 0.108 (inactive).

For the sequence GGUAACUUCAUGUGCAGCATT against Ldlrad3, the z-score was -1.71 (inactive).

In the case of CCCAUAUGAGCUGAAAGCUTT against Il1b, the z-score was -0.878 (inactive).

With CCCUCUCCCUUCAAUGUGGTT against Cblif, the z-score is -1.38 (inactive).

Turning to GGCUUUGAGCAUGUUUUCATT against Hspb7, the z-score is 7.14 (active).

As to GCUAUUGAGUUAUCGUUGCTT against Stam2, the z-score is 0.715 (inactive).

On to GGUCGCUGGAGACCUUAGUTT against Hjurp, for which the z-score was -1.88 (inactive).

CCAUGGAAUCUCCUAUACCTT against C4bp: the z-score was -0.679 (inactive).

For the sequence GGUACAGGAAACUCAAAUATT against Lrrc4, the z-score is 0.318 (inactive).

For GGAGCUCUUUGACUUCUUGTT against Uqcrh, the z-score was 0.359 (inactive).

Turning to GGUUGUGAUCAAUUAUUCATT against Evl, the z-score is 1.27 (inactive).

GGAAAGGAAUGUUCAAAUUTT against Psmb8: the z-score is 2.02 (active).

On to GGCCUUAGAAUUUGAUUCUTT against Slc30a8, for which the z-score is 0.814 (inactive).

As for CCAUACAUCAGUACUUACCTT against Olfr553, the z-score was 0.477 (inactive).

On to UCCAUUUCGACCCUUGUACTT against Romo1, for which the z-score was -2.88 (active).

GGCAAUGACCUUGUAAAGATT against Tomm34: the z-score is -1.56 (inactive).

Turning to GGUUUUGCCAAGGACGCAGTT against Ngf, the z-score was 0.124 (inactive).

On to GGACCAGGUCCGUUGGAAUTT against Efna1, for which the z-score was 0.636 (inactive).

As to GGAAAUCAAGCCCUACAUCTT against Col4a2, the z-score is 0.152 (inactive).

Regarding GGACUAAAUGGUCAAGAUUTT against Rbm8a, the z-score is -2.74 (active).

Consider GGAUCUAUGGACGACCUUCTT against Kcnj10, for which the z-score is -0.643 (inactive).

In the case of CCUUUUUCUGGAUUGGAAUTT against Klrd1, the z-score is -0.00525 (inactive).

As for “GGCCCUUCAUGAAGAGCAATT against Carf”, the z-score is 2.07 (active).

For the sequence GGAGGACAACAGCAAAACATT against Atoh1, the z-score was -1.01 (inactive).

As to GCCGCUUAGAGGCUCAUCUTT against Nfe2l2, the z-score was -1.86 (inactive).
